Drawing on PubChem BioAssay (NCI), this text covers growth for 38 compounds.

Structures are written as SMILES. Several values for one entry are separate records, joined by “and”; a condition that tells them apart may be missing. Identical values can stand only once. The panel holds about 83,000 compounds, 20% with a hit somewhere; the sample as a whole holds those more often.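 Note: values are percent growth. 100 is the growth of untreated cells, values between 100 and 0 indicate rising inhibition; between -100 and 0 indicates cell death.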 Activity calls are given as the source filed them.

One experiment relates to A498 renal. Nature of the experiment: NCI-60 one-dose screen, 48 h (100 = growth as untreated, 0 = no growth, -100 = all killed). Conditions: 4.75 µM. Here is the method:
Growth inhibition of the A498 human tumor cell line is measured as a screen for anti-cancer activity. Cells are grown in 96 well plates and exposed to the test compound for 48 hours. Compounds are tested at a single concentration, which is 10^-5 M for most compounds. The reported endpoint is percent growth (GI% or GIPRCNT), where numbers from 0 - 100% represent growth inhibition, and numbers from -100% - 0 represent cell death. For example, a value of 40 represents 60% growth inhibition. A value of 0 means no net growth occurred over the course of the experiment. A value of -40 indicates 40% of cells at the beginning of the experiment died by the end of the experiment. A value of -100 means all cells are dead at the end of the experiment.
NCI-60 Human Tumor Cell Lines Screen was performed using the standard one-dose NCI protocol, which is described in more detail at https://dtp.cancer.gov/discovery_development/nci-60/default.htm.
Compounds with GIPRCNT values below 10 were considered active. Activity score was based on GIPRCNT using the following formula: […]
Score is 0 for GIPRCNT values of 100 or above, 50 for GIPRCNT values of 0, and 100 for GIPRCNT values of -100.
For `CC(=O)OCC1OC([S-])C(OC(C)=O)C(OC(C)=O)C1OC(C)=O.[Au+].c1ccc(CN2[CH-]N(Cc3ccccc3)C(c3ccccc3)=C2c2ccccc2)cc1`, the growth is -14.7% (active).

The same experiment, now with this note: 10 µM.
In the case of `O=C(O)CCCc1ccc(N(CCCl)CCCl)cc1`, the growth is 115% (inactive) and 99.6% (inactive).

On to `CC(=O)OCC1OC([S-])C(OC(C)=O)C(OC(C)=O)C1OC(C)=O.[Au+].c1ccc(CN2[CH-]N(Cc3ccccc3)C(c3ccccc3)=C2c2ccccc2)cc1`, for which the growth is 50.4% (inactive).

The experiment is the same for the next values; noted with them: 10 µM unless noted.
Consider `N#CCN(CC#N)[N+](=O)[O-]`, for which the growth is 95% (inactive). For `N#CC(N)c1ccccc1` (stereo not given), the growth was 81.2% (inactive). Consider `COc1cc(-c2ccc(N)c(OC)c2)ccc1N`, for which the growth was 118% (inactive). Same read-out and setting: then `COc1ccc(CN)cc1OC`, with 124% (inactive) and 85% (inactive).

With `O=C1CN2CCC1CC2`, the growth is 72.2% (inactive). Turning to `O=c1[nH]c(=O)[nH]c(=O)[nH]1`, the growth is 129% (inactive). Still for that read-out and setting: under `Cc1cc(NC(=O)NCCCOc2ccc(N3C(N)=NC(N)=NC3(C)C)cc2Cl)ccc1S(=O)(=O)F` stands 94.6% (inactive); under `Clc1ccc(COC(Cn2ccnc2)c2ccc(Cl)cc2Cl)c(Cl)c1` (stereo not given), 46.1% (inactive); under `O=[N+]([O-])c1ccc(CI)cc1`, 95.7% (inactive).

Consider `COc1ccc(O)c2c(=O)c3c(OC)cc4c(c3oc12)[C@@H]1C=CO[C@@H]1O4`, for which the growth is 87% (inactive). On the same count and under the same terms, under `O=C(NCCCN1CC1)Nc1cccc2ccccc12` stands 124% (inactive) and 86.9% (inactive). With `CN(C)c1ccc([N+](=O)[O-])c([N+](=O)[O-])c1`, the growth was 109% (inactive).

On to `C/C(=C(\c1ccc(OCCN2CCOCC2)cc1)c1ccc(OC(=O)Cc2ccccc2)cc1)c1ccc(Cl)cc1`, for which the growth is 96.8% (inactive). `CN(C)c1ccc(C=C2C(=O)NC(=O)NC2=O)cc1`: the growth was 58.2% (inactive). On to `CC(=O)Nc1nc2c(s1)C1=CC[C@H]3[C@@H]4CC[C@H](OC(C)=O)[C@@]4(C)CC[C@@H]3[C@@]1(C)CC2`, for which the growth was 62.1% (inactive). Take `CNC(=O)CCl`: the growth was 92.1% (inactive). With `CCOP(=O)(OCC)C(=O)N(CC)CC`, the growth was 95.4% (inactive).

Regarding `NC(=O)Oc1cc(OC(N)=O)cc(N(CCCl)CCCl)c1`, the growth is 77.6% (inactive). As to `CC[C@H](C)[C@H](NC(=O)CN(C)C)C(=O)N(C)[C@H](C[C@@H](OC(C)=O)c1nc(C(=O)NC23C4C5C2C2C3C4C52C(=O)OC)cs1)C(C)C` (stereo not given in full), the growth was -1.71% (active). Consider `CC(=O)c1cccc(S(=O)(=O)F)c1`, for which the growth was 95.8% (inactive). Still for that read-out and setting: under `O=C(CCCN1CCC2(CC1)C(=O)NCN2c1ccccc1)c1ccc(F)cc1` stands 50.3% (inactive) and 30.6% (inactive).

Consider `O=[P+](O)c1cccnc1`, for which the growth is 111% (inactive). As for `COc1ccc2c(c1)c(-c1nc(-c3cn(C)c4ncccc34)cs1)cn2CCCCN1CCOCC1`, the growth is 58.1% (inactive).

`CC[C@H](C)[C@H](NC(=O)[C@H]1CCCCN1C)C(=O)N(C)[C@H](C[C@@H](OC(C)=O)c1nc(C(=O)N[C@@H](Cc2ccccc2)C[C@H](C)C(=O)O)cs1)C(C)C`: the growth is -2.03% (active).

As to `O=C(O)c1ccc(=O)[nH]c1`, the growth is 63.4% (inactive) and 107% (inactive). For the compound `Nc1cccnc1`, the growth is 112% (inactive).

In the case of `CC(C)c1cccc(C(C)C)c1O`, the growth was 112% (inactive) and 113% (inactive). The same measure, in the same setting: under `C(=NC1CCCCC1)=NC1CCCCC1` stands 104% (inactive) and 51.2% (inactive). Turning to `CCCCCCCCCCCCCCCC[N+](C)(C)C`, the growth was -58% (active) and 25.3% (inactive). For the compound `O=S1(=O)OCCO1`, the growth was 99% (inactive). Same read-out and setting: then `N#CC(C#N)=Cc1cccc(F)c1`, with 102% (inactive); and `O=[N+]([O-])c1ccc(P(=O)(O)O)cc1`, with 125% (inactive). On the same count and under the same terms, under `COC(=O)C12C3C4C1C1C2C3C41NC(=O)c1csc([C@@H](C[C@H](C(C)C)N(C)C(=O)[C@@H](NC(=O)[C@H]2CCCCN2C)C2CC2)OC(C)=O)n1` (stereo not given in full) stands -3.52% (active); under `CC[C@H](C)[C@H](NC(=O)C12CC(NC)(C1)C2)C(=O)N(C)[C@H](C[C@@H](OC(C)=O)c1nc(C(=O)N[C@@H](Cc2ccccc2)C[C@H](C)C(=O)OC)cs1)C(C)C`, -0.0952% (active).

On to `O=[N+]([O-])c1c(Cl)cc(Cl)c([N+](=O)[O-])c1Cl`, for which the growth is 111% (inactive). As to `C[C@]12CCC3[C@@H](C[C@@H]4SC(Nc5ccccc5)=N[C@@]45CC(=O)CC[C@]35C)[C@@H]1CCC2=O` (stereo not given in full), the growth was 63.7% (inactive).

The experiment is the same for the next values; noted with them: 75 µM.
Consider `O=C(O)CCCc1ccc(N(CCCl)CCCl)cc1`, for which the growth is 68.5% (inactive).
